# TDP1 inh – qHTS Assay for Inhibitors of Tyrosyl-DNA Phosphodiesterase (TDP1) | Tyrosyl-DNA phosphodiesterase 1 (Homo sapiens), Q9NUW8 | recombinant TDP1, AlphaScreen DNA substrate cleavage | Potency, µM (doses to about 130 µM), for the others: at the top dose activity change, negative = inhibition, hits mostly inhibitors | 0.28% of 350,000 active | AID 485290, 2010; note: potency is the fitted concentration of half-maximal effect; % is set by controls: 0 for no effect and ±100 for the full control effect; nearly all actives have a fitted effect of over 40% in size
#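 Tdp1 1 nM final; 15 min RT w/ cpd; substrate 15 nM, 5 min; beads 10 ug/ml, 10 min; AlphaScreen read. Neg ctrl: no enzyme.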
# DT40 TDP1 no CPT – qHTS for Inhibitors of human tyrosyl-DNA phosphodiesterase 1 (TDP1): qHTS in cells in absence of CPT; Potency, µM (titrated, usually from 46.2 µM), for inactives: at the top dose activity change, negative = growth inhibition, hits mostly inhibitors; DT40 Tdp1-/- hTDP1 cells, no CPT, ATP luminescence, 48 h; 15% of 420,000 active; note: potency is the fitted concentration of half-maximal effect; % is set by controls: 0 for no effect and ±100 for the full control effect; nearly all actives have a fitted effect of over 55% in size
#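 Seeded 400 DT40-hTDP1 cells/well (vehicle DMSO, no 20 nM CPT); pinned compounds; ≥48 hr at 37 °C; CellTiter-Glo luminescence as viability measure.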
# TDP1 cell CPT – qHTS for Inhibitors of human tyrosyl-DNA phosphodiesterase 1 (TDP1): qHTS in cells in presence of CPT; chicken DT40 Tdp1-/-;hTDP1 cells + 20 nM CPT, ATP luminescence, 48 h; Potency, µM (series often up to 46.2 µM), inactives show at the highest dose activity change, negative = growth inhibition, hits mostly inhibitors; 12% of 420,000 active; note: potency is the fitted concentration of half-maximal effect; % is set by controls: 0 for no effect and ±100 for the full control effect; nearly all actives have a fitted effect of over 55% in size
#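 Chicken DT40 Tdp1-/- cells complemented with human TDP1, 400 cells/well, exposed to compounds plus 20 nM camptothecin for at least 48 h at 37 C; viability read as ATP content by CellTiter-Glo luminescence.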
# HepG2 viability – qHTS for Inhibitors of TGF-b: Cytotox Counterscreen | HepG2 CAGA-GFP viability, ATP luminescence, 18 h | Potency, µM (highest dose often 46.1 µM), for the others: top-dose activity change, negative = cytotoxicity, hits mostly cytotoxic | 0.76% of 410,000 active | AID 588856, 2011; note: potency is the fitted concentration of half-maximal effect
#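 HepG2 CAGA-GFP cells (1000/well, DMEM with 1% FBS) received compound, then TGF-beta at 500 pg/mL final, and were incubated 18 hours at 37 degrees C. Viability was read by CellTiter-Glo luminescence. Media-only wells were set as complete cell-killing and DMSO as no toxicity.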
# TGFb inhibitor – qHTS for Inhibitors of TGF-b; HepG2 CAGA-GFP TGF-b/SMAD3 reporter, GFP fluorescence, 18 h; TGF-beta stimulated, 500 pg/mL final; Potency, µM (doses to about 46.1 µM), for inactives: at the highest dose activity, negative = inhibition, hits mostly inhibitors; 1.2% of 410,000 active; note: potency is the fitted concentration of half-maximal effect; % is set by controls: 0 for no effect and ±100 for the full control effect; nearly all actives have a fitted effect of over 65% in size
#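 Read-out: total well GFP (ex488/em500-530) summed from mean per-cell fluorescence. Cells: HEPG2 CAGA-GFP, 1% FBS DMEM, 18 h at 37 degrees C with 500 pg/mL final TGF-beta. Unstimulated wells served as the full-inhibition control; stimulated DMSO wells = 0%.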
# IL1B secr inh – qHTS for Inhibitors of Inflammasome Signaling: IL-1-beta AlphaLISA Primary Screen; THP-1 LPS/ATP IL-1B secretion, AlphaLISA, 16 h; active compounds read low; activity change, % at 57.5 µM; 4.7% of 360,000 active; AID 743279, 2014; in the data active = activity change below about -50%; inconclusive = mostly about -30% to -49%; note: % is set by controls: 0 for no effect and ±100 for the full control effect
#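 Secreted IL-1B measured by AlphaLISA bead assay after 16 h compound exposure of THP-1 cells; compounds (final up to 57.5 uM) added 1 h before LPS (250 ng/mL) and ATP (1.25 mM) stimulation; lower signal means less secretion.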
# Active calls of the source: *; ? = inconclusive; · = no result shown; [ ] = dose if it differs, or a comment. Shown are actives, neighbours in structure and some others; about 19% of the full set was active somewhere. Unless noted, calls come from the whole dose curve; as a rule, active = well fitted curve in the direction sought with a large enough effect; inconclusive = small, poorly fitted or top-dose-only effect, or another doubt; inactive = no such curve, though single readings can be large; an effect the other way counts as inactive or inconclusive.
SMILES,TDP1 inh,DT40 TDP1 no CPT,TDP1 cell CPT,HepG2 viability,TGFb inhibitor,IL1B secr inh
COc1cccc(C2c3c(ncn(-c4cccc(F)c4)c3=N)Oc3ccc4ccccc4c32)c1 (configuration not stated),4%,·,·,·,·,·
O=C(NCc1cccs1)Nc1cccc(Cl)c1,·,-5%,-20%,-15%,14%,-8
CCOC(=O)C1CCN(C(=O)c2ccc3c(=O)n4nc(Nc5ccccc5)sc4nc3c2)CC1,3%,15µM*,21µM*,-57%,?,-22
Cc1ccc2[nH]c(=O)c(CN(Cc3ccco3)C(=O)c3cccs3)cc2c1,5%,·,·,·,·,·
Cc1ccc(Nc2c(C(C)C)c(C)c(C#N)c3nc4ccccc4n23)cc1,·,15µM*,18µM*,-27%,?,·
CCOc1ccc(CCN2C(=O)C(=O)N([C@@H](CC(C)C)CN3CCC[C@H]3CN3C(=O)C(=O)NC[C@@H]3Cc3ccc(O)cc3)C[C@@H]2CC(C)C)cc1,·,?,?,·,·,-54*
COc1ccc(NC(=O)Nc2ccccc2SC)cc1,-3%,-26%,?,-46%,-15%,-15
N#CCSc1nnc(-c2c[nH]c3ccccc23)o1,3%,4%,-23%,0%,1%,-15
CC(C)(C)S(=O)N1Cc2cc(C(=O)N3CCc4ccccc4C3)nc(-c3cccc(-c4cccnc4)c3)c2[C@@H]1CCO (some centres not stated),·,21µM*,?,-5%,3%,-20
O=C(NCCc1nc2ccccc2n1CCCOc1ccc(Cl)cc1)C1CCCCC1,5%,?,?,-97%,18µM*,·
O=S(=O)(CCSc1ccccn1)c1nc2ccccc2s1,-7%,5.2µM*,2.3µM*,10µM*,8.9µM*,-106*
CC1CCCCN1c1cc(C#N)c(C#N)cc1[N+](=O)[O-] (configuration not stated),2%,-24%,18µM*,-7%,0%,-6
CC1(C)CC2C1CC[C@]1(C)CCC3C(C(=O)O)CC(=O)O[C@]32C1 (some centres not stated),14%[56.1 µM],?,?,·,·,·
COc1ccc(Nc2nc(C)c(-c3ccccc3)s2)cc1,5%,?,?,5%,6%,-25
COc1cc(CN2CCCC(CO)(Cc3cccc(Cl)c3)C2)cc(OC)c1O (configuration not stated),·,?,?,3%,4%,-17
COc1ccc(CC(=O)Nc2cccc(-c3nnc(-c4ccco4)o3)c2)cc1,6%,7.3µM*,7.3µM*,-18%,27%,-20
COc1ccc2[nH]c(=O)c(CN(Cc3cccnc3)Cc3nnnn3CC3CCCO3)cc2c1 (configuration not stated),-1%,3%,-3%,5%,2%,-29
CCOc1ccc(C(C(=O)NCC2CCCO2)N(C(=O)c2snc(C(N)=O)c2N)c2ccc(F)cc2)cc1 (configuration not stated),·,?,18µM*,-4%,1%,?
COc1cccc(CC2(CO)CCN(Cc3ccc4cccc(F)c4n3)CC2)c1,3%,?,-19%,-28%,-5%,-71*
CCn1cc(C(=O)NCC(C)C)c(=O)c2cc(F)c(N3CCN(C(=O)c4ccco4)CC3)cc21,-1%[0.0935 µM],21µM*,?,4%,23%,1
Cc1occc1C(=O)NNC(=S)Nc1cccc([N+](=O)[O-])c1,7%,23µM*,?,-22%,?,29
COc1ccc(-n2cc(-c3ccc(Br)cc3)[nH]c2=S)cc1,5%,-13%,1%,1%,0%,2
O=C(CSc1nc2ccccc2c(=O)n1CCCO)Nc1ccc2c(c1)OCCO2,·,-29%,-21%,0%,10%,-18
Cc1cc(Oc2ccc(Cl)cc2)nc(-c2ccccn2)n1,·,5.2µM*,5.2µM*,-23%,?,46
Cc1cccc(C(CC(=O)N2CCCCC2)c2ccccc2)c1O (configuration not stated),2%,-5%,19%,-4%,2%,-2
COc1ccc(S(=O)(=O)Nc2cccc(-c3ccc4nncn4n3)c2)c(OC)c1,-7%,?,?,-8%,2%,-5
